BJeLR viability: kills HRASV12-expressing BJeLR cells; BJeLR (HRASV12) viability, CellTiter-Glo ATP luminescence, 48 h; inhibition, % (concentration not given with the values); 300,000 compounds, 0.17% hits; AID 1554; in the data active means inhibition above about 50%; inconclusive means no clear call, values can overlap the other calls
DUSP3 inh: DUSP3 (human) phosphatase inhibition | P51452 | recombinant VHR phosphatase, pNPP absorbance | inhibition, % at 13.3 µM | 290,000 compounds, 0.52% hits; in the data active means inhibition above about 50%
Target sequence (P51452 whole entry, looked up): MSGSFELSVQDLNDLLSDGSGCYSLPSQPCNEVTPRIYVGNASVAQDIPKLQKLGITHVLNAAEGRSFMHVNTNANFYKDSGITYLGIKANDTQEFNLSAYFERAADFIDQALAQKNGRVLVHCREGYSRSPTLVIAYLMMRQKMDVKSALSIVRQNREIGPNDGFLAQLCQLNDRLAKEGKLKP
BH1578 lux ind: induces V. cholerae light production without autoinducers | 350,000 compounds, 0.16% hits | activation, % at 18.7 µM | V. cholerae BH1578 lux reporter, luminescence, 6 h; in the data active means activation mostly above about 9.7%, no sharp cut-off; inconclusive means no clear call, values can overlap the other calls; inactive means mostly below about 3.7%
MazEF act: increases E. coli MazEF RNase cleavage of RNA | activation, % at 20 µM | AID 504720 | 350,000 compounds, 0.32% hits | P0AE70 | FAM/BHQ RNA-DNA oligo cleavage fluorescence, 5 h; in the data active means activation above about 50%
Target sequence (P0AE70 whole entry, looked up): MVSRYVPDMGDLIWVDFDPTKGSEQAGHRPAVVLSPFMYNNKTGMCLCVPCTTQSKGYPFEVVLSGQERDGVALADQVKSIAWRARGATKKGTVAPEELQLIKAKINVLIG
PfHsp40 yeast: rescue of PfHsp40-mediated yeast toxicity. S. cerevisiae expressing PfHsp40, growth rescue, ATP luminescence. growth rescue, % at 12.5 µM. 340,000 compounds, 0.68% hits. AID 504582; in the data active means growth rescue above about 28%, passing the limit was not always enough; inconclusive means no clear call, values can overlap the other calls;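 further: yeast W303a lacking pdr1 and pdr3 grown in galactose medium; growth measured after three days at 30 °C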
3CLpro inhibitor: SARS-CoV 3CLpro protease inhibition | recombinant SARS-CoV 3CLpro, quenched FRET peptide cleavage | 290,000 compounds, 0.14% hits | inhibition, % at 6 µM | P0C6X7; in the data active means inhibition above about 12%
An asterisk follows results filed as active; i = inactive; ? = inconclusive; . = not tested or not shown. Shown are actives, neighbours in structure and some others; about 1.7% of the full set was active somewhere.

SMILES	BJeLR viability	DUSP3 inh	BH1578 lux ind	MazEF act	PfHsp40 yeast	3CLpro inhibitor
CCc1cc2c(=O)c(-c3nc4ccccc4n3C)c(COCC(=O)O)oc2cc1O	4	-1	0	7	0	0
CC(C)c1nc(SCC(=O)Nc2ccc(N3CCOCC3)cc2)c2ccccc2n1	-15	-5	-1	-12	25*	5
CC1CCCCN1c1cc(C#N)c(C#N)cc1[N+](=O)[O-] (configuration not stated)	-4	25	1	-1	?	-1
CSc1ccc(CN2CCCC(CNC(=O)c3ccc(F)cc3)C2)cc1 (configuration not stated)	2	22	2	-1	0	-2
CC(CO)NS(=O)(=O)c1cccc(Cl)c1F (configuration not stated)	.	.	0	6	.	.
O=C(COc1ccc(Cl)cc1Cl)NCCN1CCCC1	.	.	-6	4	.	.
CCOC(=O)C1=C(N)n2c(s/c(=C\c3cccnc3)c2=O)=C(C(=O)OCC)C1c1cccnc1 (configuration not stated)	.	57*	.	.	.	.
CCCCCN(C(=O)CCC(=O)OCC(=O)NCc1cccc(OC)c1)c1c(N)n(CCCC)c(=O)[nH]c1=O	-9	-4	i	0	3	3
C/C(=N\NC(=O)c1ccc(Cl)cc1)c1cccc(NC(=O)c2cccnc2)c1	3	-23	2	1	-1	-2
COCC1=C(C(=O)OC)C(c2ccco2)n2ncnc2N1 (configuration not stated)	-2	4	-1	-17	.	2
Clc1ccc2nc(N3CCNCC3)nc(-c3ccccc3)c2c1	-8	52*	i	37	-2	1
COc1ccc(OC)c(NC(=O)C(=O)NNC(=O)c2cccs2)c1	-3	24	-1	7	1	-1
O=C1NN(c2ccc(F)c(Cl)c2)C(=O)/C1=C\c1cccc(OC(=O)c2cccs2)c1	9	-14	-1	-1	85*	2
CCn1c(SCC(=O)Nc2ccc(Cl)cc2)nc2nc3c(cc2c1=O)CCCC3	-4	60*	0	-8	1	3
Cc1ccc(C)c(C(=O)O/N=C(\N)c2ccc(Br)cc2)c1	9	36	1	3	502*	-3
C#CCOCCOCCOCCNc1nc(N2CCN(C(=O)CCCCCCCCCCNC(=O)[C@H](CCCCN)n3cc(C[C@@H](C)CC)nn3)CC2)nc(N2CCN(C(=O)CCCCCCCCCCNC(=O)[C@H](CCCN=C(N)N)n3cc(C[C@@H](C)CC)nn3)CC2)n1	.	.	i	-91	26*	.
O=C(NC(=S)NNC(=O)c1cccs1)c1ccccc1	4	18	0	4	19	-6
CCc1nc2nc(C)c(NS(=O)(=O)c3ccc(C4CCCCC4)cc3)c(=O)n2[nH]1	-3	-15	0	1	1	-5
Cc1ccc(OCCCCn2cnc3ccccc32)c(C)c1	.	55*	0	-6	4	-5
Cc1ccsc1CN(C(=O)c1ccccc1)C1CCS(=O)(=O)C1 (configuration not stated)	1	-2	i	1	-1	3
CCc1ccc(C(O)c2ncc(-c3ccccc3C(F)(F)F)[nH]2)cc1 (configuration not stated)	.	.	i	.	.	.
COc1cc(CCC(=O)Nc2nnc(-c3cccnc3)s2)cc(OC)c1OC	-3	20	1	6	1	5
COC(=O)Cc1ccc(NC(=S)N2CCN(c3cccc(O)c3)CC2)cc1	6	55*	0	-5	-2	6
S=c1nc(-c2sccc2OCc2ccc(Cl)cc2Cl)[nH][nH]1	1	6	-1	28	45*	3
CCC1CCCCN1CCCNC(=O)c1ccc2c(c1)NC(=O)CS2 (configuration not stated)	-6	56*	-1	10	0	-1
SMILES	BJeLR viability	DUSP3 inh	BH1578 lux ind	MazEF act	PfHsp40 yeast	3CLpro inhibitor
CC(NC(=O)c1ccco1)C(=O)OCC(=O)c1ccc(Cl)s1 (configuration not stated)	6	16	0	14	1	-2
COc1cccc(C(=O)NC(C)C(c2cccs2)N2CCOCC2)c1 (configuration not stated)	1	53*	-1	4	0	-7
Cc1nc(=O)c(-c2ccccc2)c(C)n1CCCO	0	18	0	5	-1	-1
Cc1cc(NC(=O)CSc2ccc(Cl)cc2)no1	-6	21	i	-4	0	5
CC(=NO)C1CCC2C3CCC4=CC(=NO)CCC4(C)C3C(=O)CC12C (configuration not stated)	.	.	i	4	-1	.
CSc1ccccc1OCc1cc(C(=O)N(C)Cc2cc(C)[nH]n2)no1	-3	-6	i	-5	0	-4
CC(=O)c1cnn(-c2ccccc2)c1C	5	2	i	3	-1	1
O=C(CN1C(=O)COc2ccccc21)NCCCN1CCN(c2ccccc2F)CC1	10	-14	i	-6	-1	0
Cc1cccc2sc(NNC(=O)c3ccc(S(=O)(=O)N4CC(C)CC(C)C4)cc3)nc12 (configuration not stated)	19	4	0	14	285*	0
CCCCC(NC(=O)CCc1c(C)c2cc3c4c(oc3c(C)c2oc1=O)CCCC4)C(=O)O (configuration not stated)	-2	58*	-1	4	0	3
N#C/C(=C\c1cn(CCOc2ccccc2F)c2ccccc12)C(=O)NCc1cccs1	-3	10	0	26	0	6
CCN1C(=O)/C(=C2/C=Cc3ccccc3N2C)OC1=S	6	31	1	113*	1	1
Nc1cc2c(cc1[N+](=O)[O-])-c1ccccc1C2=NO	.	.	i	24	73*	.
c1ccc2c(c1)oc1c(NCCCn3ccnc3)ncnc12	-1	55*	i	8	2	-6
Nc1ccn([C@@H]2O[C@H](CNC(=O)[C@H]3CCC(=O)N3)[C@@H](O)[C@H]2O)c(=O)n1	.	.	0	3	.	.
O=C(Nc1ncccc1O)c1cccc(S(=O)(=O)N2CCCc3ccccc32)c1	8	.	-11	0	62*	.
NC(=S)c1cn(C2OC(CO)C(O)C2O)c2ncnc(N)c12 (configuration not stated)	62*	36	-6	-9	0	0
S=c1nc[nH]c2nc[nH]c12	76*	25	-3	2	1	-3
CN(C)n1cccc1/C=C(\C#N)S(=O)(=O)c1ccc(Cl)cc1	1	8	i	14	49*	-1
COc1ccc(C(=O)NNS(=O)(=O)c2ccc(OC)cc2)cc1	1	58*	0	4	-1	3
O=C(N=c1ccn(-c2nc3ccccc3nc2NS(=O)(=O)c2ccc(Cl)cc2)cc1)c1cccs1	12	4	-1	92*	1	5
CCC(C)c1ccccc1N=Cc1ccc2c(c1)OCO2 (configuration not stated)	-1	1	i	-1	1	-9
COc1cccc(-c2ccc3ncnc(NCc4cccc(C)c4)c3c2)c1	.	.	3	-1	0	.
